G9a block: inhibitors of human histone lysine methyltransferase G9a. Q96KQ7. hit rate 8.8% among 350,000. AID 504332. G9a H3K9 monomethylation, AlphaScreen, 2 h. Potency, µM (doses to about 102 µM), most hits filed as inhibitors; note: nearly all actives have a fitted effect of over 75% in size
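Methyltransferase reactions run at room temperature for 2 h (20 nM enzyme, 500 nM biotin-H3K9 peptide, 20 uM SAM) after a 15 min compound preincubation; product detected by AlphaScreen beads and anti-H3K9me1 antibody.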
BAZ2B block: blocks human BAZ2B; Q9UIF8; AlphaScreen BAZ2B-H3K14Ac peptide displacement; Potency, µM (top dose mostly 114 µM), actives largely listed as inhibitors; hit rate 4.4% among 360,000; AID 504333; note: nearly all actives have a fitted effect of over 60% in size
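AlphaScreen displacement: compounds (up to 110uM) incubated 30 min at room temperature with a preformed 50 nM BAZ2B/50 nM biotinylated H3K14Ac peptide complex in PBS pH 7.4 with Tween-20. Donor and acceptor beads at 10 ug/mL final added, 20 min light-protected before reading.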
JMJD2A Tudor inh: inhibitors of human JMJD2A Tudor domain; O75164; AlphaScreen JMJD2A-Tudor / H3K4me3 peptide binding; Potency, µM (titrated, usually from 114 µM), hits mostly inhibitors; hit rate 4.4% among 390,000; note: nearly all actives have a fitted effect of over 50% in size
PLK1 PBD block: inhibitors of human PLK1 polo-box domain binding. Plk1 PBD binding of FITC phosphopeptide, fluorescence polarization. Potency, µM, actives largely listed as inhibitors. hit rate 2.8% among 360,000; note: series mostly up to about 57 µM; nearly all actives have a fitted effect of over 65% in size
ALOX12 inh: blocks human arachidonate 12S-lipoxygenase; P18054; purified 12hLO, xylenol orange hydroperoxide absorbance; Potency, µM (series often up to 108 µM), hits mostly inhibitors; hit rate 1.1% among 580,000; AID 1671190
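Purified human 12hLO (150 nM final) in 25 mM Hepes, 0.01% Triton X-100, pH 7.0 was preincubated 15 min at room temperature with compound. Then 40 uM arachidonic acid was added, 30 min. Hydroperoxide was read by Fe-XO absorbance ratio 573/405 nm.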
HP1b chromo inh: blocks HP1-beta chromodomain binding to methylated histone tails; P83916; AlphaScreen HP1-beta / biotin-H3K9me3 peptide binding; Potency, µM (titrated, usually from 114 µM), actives largely listed as inhibitors; hit rate 0.56% among 390,000; note: nearly all actives have a fitted effect of over 70% in size
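Compound inhibition of the preformed complex between 50 nM HP1-beta and 50 nM biotinylated H3K9me3 peptide was read by AlphaScreen. Buffer was PBS pH 7.4 with 0.01% Tween-20. Incubations ran 30 min at room temperature, with 10 ug/mL donor/acceptor beads.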
A number is an active result; 0 = inactive; ? = inconclusive; - = no result given; ! = not confirmed by another sample; [ ] = dose if it differs, or a comment. Compounds with a hit are over-represented: about 9% of the library has one in this group of screens. Calls come from the whole dose curve; as a rule, active = well fitted curve in the direction sought with a large enough effect; inconclusive = small, poorly fitted or top-dose-only effect, or another doubt; inactive = no such curve, though single readings can be large; an effect the other way counts as inactive or inconclusive.

SMILES	G9a block	BAZ2B block	JMJD2A Tudor inh	PLK1 PBD block	ALOX12 inh	HP1b chromo inh
O=C(Nc1cccc(Cl)c1)Nc1ccc2nccnc2c1	50µM	0	0	0	0	0
Cc1ccc(S(=O)(=O)Nc2nsc(N)n2)cc1	31.6µM	0	0	0	0	0
S=C(N/N=C1\CCCCC1C1CCCCC1)Nc1ccccc1 (configuration not stated)	-	-	-	-	16µM	-
O=C(NNC(=S)NC(=O)c1ccccc1)c1cccc([N+](=O)[O-])c1	28µM	0	0	0	?	0
COC(=O)c1c(NC(=O)COC(=O)C2CCC2)sc(C)c1C	0	0	0	0	0	0
COc1ccc(Cc2n[nH]c(=S)n2CC(C)C)cc1	-	-	-	-	14µM	-
COc1ccc(C(=O)Nc2nc(-c3nnn(-c4cc(OC)ccc4OC)c3C)ns2)cc1	0	0	0	-	0	0
Cc1cc(-c2ccc(C(C)C)c(S(=O)(=O)NCc3ccco3)c2)on1	79µM	50µM	0	?	?	0
O=C(COC(=O)c1cnccn1)Nc1ncc(C(F)(F)F)cc1Cl	-	-	0	0	5µM	0
Cc1ccc(NC(=S)C2=C(O)c3sccc3N(C)S2(=O)=O)cc1	17.8µM	0	0	?	?	0
COc1ccc(C2NC(C(=O)O)Cc3c2[nH]c2ccccc32)cc1OC (configuration not stated)	?	0	3.2µM	0	?	?
Oc1[nH]c2ccc(Br)cc2c1N=NC(=S)Nc1ccc(F)cc1	0	?	0	0	0	?
CCc1nnc(NC(=O)c2ccc(NC(=O)C(C)C)cc2)s1	56.2µM	0	0	0	?	0
Cc1ccc(CNC(=O)CCC2CCCN(Cc3cccc4cccnc34)C2)o1 (configuration not stated)	40µM	?	0	0	0	0
CS(=O)(=O)N1CCN(c2nc3ccc(Cl)cc3s2)CC1	0	0	0	0	0	0
S=c1[nH]nc(COc2ccc(Cl)cc2Cl)n1-c1ccccc1	10µM	0	0	0	?	0
COc1ccc(NC(C)C(=O)N/N=C/c2ccccc2OCc2cccc(Br)c2)cc1 (configuration not stated)	40µM	10µM	11µM	0	0	?
CCc1ccc(OCCCOc2ccc(Cl)cc2/C=N/NC(C)=O)cc1	-	-	-	-	0	-
C=CCc1cc(Cl)ccc1OCCOCCNCCOC	?	71µM	10µM	0	0	?
Cc1ccsc1/C=N/Nc1ncc(Cl)cc1Cl	0	0	0	0	0	0
CCSc1c(C(=O)NC)ccc2c1C(=O)c1ccccc1C2=O	0	0	0	0	0	0
CCOC(=O)COn1c(=O)c(=O)n(OC)c2ccccc21	0[12.7 µM]	0	?	?	0	0
O=C(Nc1ccccc1Cl)c1cc(C2CCCCN2S(=O)(=O)c2ccccc2)on1 (configuration not stated)	-	-	-	0	0	-
Cc1ccccc1C(=O)N1CCC(c2nn(-c3ccc(Cl)cc3)c(=O)[nH]2)CC1	-	-	-	-	44.7µM	-
Cc1ccc(CN2CCC(NC(=O)c3ccccc3)CC2)cc1	0[0.501 µM]	0	0	30µM	0	0
SMILES	G9a block	BAZ2B block	JMJD2A Tudor inh	PLK1 PBD block	ALOX12 inh	HP1b chromo inh
COc1ccc(-c2cc(=O)c3ccccc3o2)cc1	0[12.7 µM]	0	0	0	0	0
COc1ccc(OCCN2CCOCC2)cc1	32µM	?	50µM	0	?	?
NS(=O)(=O)c1nn2cc(-c3ccccc3)nc2s1	-	-	-	-	0	-
N[C@@H](Cc1ccc(O)cc1)C(=O)O	0	-	-	-	-	-
COc1cccc2cc(-c3n[nH]c(=S)n3C)oc12	7.1µM	0	7.9µM	0	?	0
O=[N+]([O-])c1cc(/C=N/n2c(-c3ccncc3)n[nH]c2=S)ccc1Cl	-	?	?	0	0	0
C=C[C@H](N)CCC(=O)O	0[21.5 µM]	-	-	-	0	-
COc1ccccc1CNS(=O)(=O)c1ccc(-n2cnnn2)c(OC)c1	28µM	0	0	0	0	0
Cc1ccc(NS(=O)(=O)c2cc3c(cc2C)NC(=O)CO3)cc1C	-	-	0	-	-	-
C/C(=N\NC(=O)c1ccc(Cl)cc1)c1ccccn1	-	7.9µM	25µM	0	0	0
O=C1C/C(=C/c2c[nH]c3ccccc23)C(=O)N1c1ccccc1	-	-	-	-	0	-
CCOc1cc(CNCc2ccccn2)cc(Cl)c1OC	?	56µM	45µM	0	0	0
COc1cc(C(=O)N2CCN(c3ncnc4sc(C)c(C)c34)CC2)cc(OC)c1OC	0	0	0	0	0	0
Cc1ccc(C2N3CC4([N+](=O)[O-])CN2CC([N+](=O)[O-])(C3)C4(C)C)cc1 (configuration not stated)	0	0	0	0	0	0
COc1ccccc1N1CCN(CCCC(=O)c2ccc(F)cc2)CC1	0	0	0	0	0	0
CCCCCCS(=O)[C@H]1CS(=O)(=O)C[C@@H]1S(=O)CCCCCC (some centres not stated)	8.9µM	0	0	12µM	?	0
COc1ccc2c(c1)CC/C(=C/c1ccco1)C2=O	?	35µM	0	0	?	?
COc1ccc2[nH]c3c(c2c1)CCN1C(=O)N([C@@H](C)C(=O)NC2CCN(Cc4ccccc4)CC2)C(=O)[C@]31C	-	50µM	?	0	0	0
COc1ccc(Cl)cc1-c1cc2c(c(OC)c1)OCCN(Cc1cccn1-c1nccs1)C2	-	-	-	-	0	-
CN(C)S(=O)(=O)N(CC(=O)NCCSCc1cccc(Cl)c1)c1ccccc1	0	0	0	-	0	0
C(=Nc1cccc2c(N=Cc3ccco3)cccc12)c1ccco1	40µM	28µM	0	0	-	0
COc1ccc(/C=C(/NC(=O)c2ccccc2)c2nc3ccccc3[nH]2)cc1OC	0	0	0	0	0	0
Cc1cc(Br)ccc1NC(=S)Nc1cccc([N+](=O)[O-])c1	44.7µM	0	0	0	?	0
C#CCOc1c(Cl)cc(/C=C2/C(=O)ON=C2C)cc1OCC	40µM	0	0	6µM	45µM	0
C=CCn1nnnc1-c1cccc(Cl)c1	0	0	0[11.4 µM]	27µM	0	0
c1ccn2c(SCc3ccc4c(c3)OCCO4)nnc2c1	56µM	?	0	0	0	0
COc1ccccc1-c1cc(C(=O)Nc2cc(C)nn2-c2ccccc2)no1	0[12.7 µM]	0	0	0	0	0
COC(=O)c1cn(C)c2ccc(S(=O)(=O)N3CCOCC3)cc2c1=O	0	0	0	0	0	0

Compound activity: PubChem BioAssay, National Center for Advancing Translational Sciences (NCATS)
